High-throughput results deposited in PubChem BioAssay by National Center for Advancing Translational Sciences (NCATS).
AmpC no deterg: inhibitors of E. coli AmpC beta-lactamase without detergent; Potency, µM (series often up to 57.1 µM), for the others: at the top dose activity change, negative = inhibition, hits mostly inhibitors; 330,000 tested, 0.52% active; AmpC nitrocefin hydrolysis, absorbance 480 nm, 0.0001% Triton; AID 485341; P00811;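 further: potency means the concentration at half of the fitted maximal effect; plate controls were no compound for no effect and no enzyme for full effect; nearly all actives have a fitted effect of over 20% in size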
Target sequence (P00811 whole entry, looked up): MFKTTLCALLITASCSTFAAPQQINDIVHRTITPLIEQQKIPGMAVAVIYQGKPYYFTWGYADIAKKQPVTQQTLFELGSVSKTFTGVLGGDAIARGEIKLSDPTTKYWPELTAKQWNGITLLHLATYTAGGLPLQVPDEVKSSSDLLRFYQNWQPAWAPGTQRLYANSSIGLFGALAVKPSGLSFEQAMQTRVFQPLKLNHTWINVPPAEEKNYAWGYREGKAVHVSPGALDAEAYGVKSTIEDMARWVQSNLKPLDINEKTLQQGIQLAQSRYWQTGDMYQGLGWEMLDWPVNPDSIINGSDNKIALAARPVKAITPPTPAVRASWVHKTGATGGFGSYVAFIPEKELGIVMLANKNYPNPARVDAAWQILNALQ
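AmpC (5.3 nM in the dispensed reagent) in 20 mM phosphate pH 7.0 with 0.01% (detergent screen) or 0.0001% Triton X-100 was preincubated with compounds for 15 min at room temperature. Nitrocefin was then added from an 800 uM solution, and hydrolysis was followed at 480 nm.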
Cycloheximide cs: affects cycloheximide protein synthesis inhibition readout, counter-screen; cell reporter, cycloheximide protein synthesis inhibition counterscreen; max response, %; 300,000 tested, 12% active; AID 2314; in the data active means max response mostly above about 13%, no sharp cut-off; inactive means mostly below about 14%; further: read at 38.3 µM for the half of the compounds with a filed dose; 0% is about no effect
AmpC inh detg: blocks E. coli AmpC beta-lactamase in detergent assay; 370,000 tested, 0.041% active; Potency, µM (highest dose often 114 µM), for inactives: top-dose activity change, negative = inhibition, most hits filed as inhibitors; P00811; AmpC hydrolysis of nitrocefin, absorbance 480 nm, 0.01% Triton; AID 485294;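 further: potency means the concentration at half of the fitted maximal effect; 0% = no-compound wells and -100% = no-enzyme wells; nearly all actives have a fitted effect of over 25% in size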
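20 mM phosphate pH 7.0 + 0.01% (detergent screen) or 0.0001% Triton X-100; 5.3 nM AmpC reagent; cpd preinc 15 min RT; nitrocefin (800 uM stock) to start; A480 q20 s × 4 min; Activity was normalised to no-enzyme and no-compound control wells.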
NS1 function inh: influenza NS1 inhibition. Potency, µM (highest dose often 46.1 µM), without a hit: top-dose activity, positive = more growth. 270,000 tested, 0.4% active. AID 2326; calls by dose curve; further: potency means the concentration at half of the fitted maximal effect; actives are rising curves; nearly all actives have a fitted effect of over 50% in size
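Read-out: OD600 growth recovery of NS1-expressing budding yeast. Cells grown overnight at 30C in -URA glucose medium, washed, resuspended and diluted 1:100 in 2% galactose assay medium, pH 6.0. Same strain lacking NS1 served as positive control.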
Shiga inhibitor: Shiga toxin inhibition. Vero cells, Shiga toxin protein synthesis inhibition reporter. inhibition, % at 38.7 µM. 290,000 tested, 9.2% active. AID 2315; in the data active means inhibition mostly above about 28%, no sharp cut-off; inactive means mostly below about 43%; further: 0% is about no effect
* hit, by the source's call; ? = inconclusive; nt = not tested or not shown. The full list was thinned out, with hits kept by preference. Unless noted, the call rests on the fitted dose curve; in most records, active means well fitted curve in the direction sought with a large enough effect; inconclusive means small, poorly fitted or top-dose-only effect, or another doubt; inactive means no such curve, though single readings can be large; an effect the other way counts as inactive or inconclusive.

SMILES | AmpC no deterg | Cycloheximide cs | AmpC inh detg | NS1 function inh | Shiga inhibitor
C/C(=N\NC(=O)c1ccoc1C)c1cccc2ccccc12 | -9% | 62* | -3% | -22% | 80*
COc1ccc(OC)c(S(=O)(=O)N2CCN(c3c(C)cccc3C)CC2)c1 | 40µM* | -2 | ? | -44% | -1
Cc1ccc2[nH]c3c(N4CCN(Cc5ccccc5)CC4)ncnc3c2c1 | -2% | 9 | -5% | -17% | 20
O=C(Nc1ccccc1)C1=C[C@@H](c2ccccc2)C[C@@H](OCc2ccc(CO)cc2)O1 | -30% | 57* | 9% | -1% | 81*
Clc1ccccc1/C=N/NC1=Nc2cccc3cccc1c23 | ? | 32* | -5% | 25% | 66*
CCC[C@@H](CN1CCC[C@H]1CN1C(N)=NC[C@H]1C(C)C)N1C[C@@H](Cc2ccccc2)N(CCCC2CCCC2)C1=N | 61% | nt | nt | nt | nt
Nc1ccc2c(c1)C(=O)N(CC1CCCO1)C2=O (stereo not given) | -5% | 15 | 1% | 1% | 35
CCn1nc(C)cc1C(=O)NC1CCCc2c1cnn2-c1cc(F)cc(F)c1 (stereo not given) | 104% | 11 | 4% | -24% | 13
COC(=O)c1cc2sccc2n1CC(=O)Nc1ccc(C)cc1C | nt | nt | 22% | nt | nt
O=C(O)c1ccc(/C=N/Nc2cccc(C(F)(F)F)c2)cc1 | -31% | 56* | -5% | nt | 120*
O=S(=O)(c1ccccc1)N1N=C(c2ccc(O)cc2)CC1c1ccco1 (stereo not given) | 14µM* | 11 | 1% | 3% | 10
O=C(O)C1CCCCC1C(=O)N1CC=C(c2ccccc2)CC1 (stereo not given) | -34% | 27* | -23% | 14% | 53*
COc1ccc(C(=O)Nc2ccc3[nH]ncc3c2)cc1 | -15% | 19* | -11% | 14% | 53*
O=C(Nc1nc(-c2ccccn2)cs1)c1ccc(Cl)s1 | -13% | 13 | -6% | -159% | 121
COc1cccc(-n2ccn(CC(=O)c3ccc(F)cc3)c(=O)c2=O)c1 | nt | nt | 21% | nt | nt
Cc1ccc(-c2ccc(=O)n(CC(=O)Nc3ccc(C)cc3Cl)n2)cc1 | nt | nt | 18% | nt | nt
CCOC(=O)c1cnc(-c2ccccc2O)nc1Cl | -13% | 36* | 5% | nt | 70*
Cc1cc(N2CCOCC2)ccc1/C=C1\NC(=O)N(CC(=O)Nc2ccc(F)cc2)C1=O | -4% | 23* | -8% | 0% | 91*
Cc1ccc(C(=O)Nc2ccc(N3CCCC3)cc2)c(C)c1 | 23% | 15* | -8% | ? | 41
O=C(Nc1nnc(-c2ccncc2)s1)C1CCCO1 (stereo not given) | -28% | 17* | ? | -3% | 35*
COc1ccccc1/C=C/C(=O)/C=C/c1ccccc1O | ? | 99* | 3% | -117% | 139*
CCCc1ccc2oc(C(=O)N(C)Cc3nccs3)c(C)c2c1 | 149% | 56* | 2% | -86% | 117*
COc1ccc(/C=C/C(=O)c2ccccc2O)cc1CN1CCOCC1 | 66% | -1 | ? | 2% | -17
CC1CCC(C(C)C)C(=O)/C1=C/c1ccc(N)cc1 (stereo not given) | -20% | 35* | -1% | 7% | 92*
O=C(NCc1ccccc1Cl)c1ccc(CSc2nc3ccncc3[nH]2)cc1 | 41% | -4 | -2% | 10% | -5
SMILES | AmpC no deterg | Cycloheximide cs | AmpC inh detg | NS1 function inh | Shiga inhibitor
CC(=O)c1cccc(NC(=S)NNC(=O)c2ccco2)c1 | -22% | 21* | 0% | 6% | 33
O=C(O)c1ccc(N/N=C/c2ccc(-c3ccccc3)cc2)cc1 | -49% | 27* | 2% | nt | 100
O=C(Nc1ccccc1O)c1c(O)c2c([nH]c1=O)CCCC2 | -31% | 40* | -5% | -1% | 116*
Brc1ccc(-c2noc(COc3ccc4ccccc4c3)n2)o1 | -19% | 9 | 1% | -2% | 10
O=C(O)COc1ccc(Br)cc1/C=N\Nc1ccccn1 | 2% | 8 | ? | 1% | -9
COc1ccc2[nH]c(=O)c(-c3noc(-c4ccccc4)n3)cc2c1 | 9% | 66* | -3% | 2% | 106*
CCCC(=O)N(C)c1nnc(-c2ccc(OC)cc2)s1 | 54% | 13* | -7% | -10% | 46
Fc1ccc(N=c2ssnc2Cl)c(F)c1 | -18% | 19* | ? | nt | 43
O=C(O)c1ccccc1-c1ccccc1C(=O)Nc1ccc(-c2nc3cc(Cl)ccc3o2)cc1 | -19% | 26* | 3% | 16% | 62*
O=C1NC(=S)N(c2ccc(F)cc2)C(=O)/C1=C/c1ccco1 | 18µM* | -1 | 50µM* | ? | -9
COc1ccc(-c2noc(CSCC(=O)Nc3ccc(C)cc3Br)n2)cc1OC | nt | nt | 19% | nt | nt
C/C(=N\OCC(=O)Nc1ccccc1C(=O)O)c1cccs1 | 0% | 34* | -1% | nt | 98*
CCc1ccc(OCCn2cccn2)cc1 | -9% | 34* | 1% | nt | 59*
O=C(COc1ccccc1C(=O)c1cnn(-c2ccccc2)c1)Nc1ccc2ccccc2c1 | -29% | 57* | ? | 9% | 20
O=C(CSc1nc(=O)n(CCCN2CCOCC2)c2c1CCCC2)Nc1ccc(F)cc1 | 98% | nt | -15% | nt | nt
O=C(Nc1nc2c(F)cc(F)cc2s1)c1ccc(S(=O)(=O)N2CCc3ccccc32)cc1 | nt | nt | -2% | nt | nt
COc1ccc(N2C(=O)CSC23C(=O)N(CC(N)=O)c2ccccc23)cc1 (stereo not given) | nt | nt | 11% | nt | nt
Cc1sc2ncn(CC(=O)N3CCN(c4cccc(Cl)c4)CC3)c(=O)c2c1S(=O)(=O)N1CCC(C)CC1 | nt | nt | 7% | nt | nt
COCCNC(=O)c1ccc2c(Cl)c3c(nc2c1)CCC3 | 63% | 46* | -2% | -7% | 77*
COc1ccc(NC(=O)CSc2nc3c(oc4ccccc43)c(=O)n2Cc2ccco2)cc1Cl | nt | 16 | 17% | nt | 35
O=C1[C@@H]2[C@H](C(=O)N1Cc1ccco1)[C@H]1C=C[C@@H]2C1 | -12% | -6 | -5% | 4% | -29
Cc1ccc2oc(-c3ccc(NC(=O)c4ccncc4)cc3O)nc2c1 | 9% | 29* | 0% | -6% | 44*
Cc1ccc(-c2nnc(Nc3ccccc3)o2)cc1 | -23% | 24* | 5% | -46% | 42
N#Cc1ccccc1OCC(=O)OCC(=O)c1c[nH]c2ccccc12 | -15% | nt | ? | nt | nt
COc1cc(CN2CCC(C(=O)NCC(C)(C)CN(C)C)CC2)ccc1OCc1ccccc1 | 7% | 13 | ? | -13% | nt
Nn1c(Cc2ccc(F)cc2)n[nH]c1=S | -25% | -1 | 2% | nt | -15
O=C(Nc1cccc2cccnc12)c1ccc2c(c1)OCCO2 | 6% | 67* | -6% | -12% | 115*
N#CCSCC(=O)Nc1ccc(Br)cc1 | -23% | 0 | -5% | 3% | -1
Cc1c(/C(O)=C2\C(=O)C(=O)N(CCCN(C)C)C2c2ccccc2)cnn1-c1ccccc1 (stereo not given) | -7% | -4 | -14% | 1% | -7
